Source: PubChem BioAssay (EPA / NIEHS)
Inconclusive results are not listed. Active and inactive are the calls of the source. How the source made its calls, unless noted: active means hit-call score of the fitted dose curve at least 0.9, where 1 is the maximum; inactive means score below 0.9. Peptide text beside a SMILES is read from it.

Experiments:
[1] = molecular target: Nucleoli Translocation, AR (gene 367) (UniProt P10275); assay: UPITT_HCI_U2OS_AR_TIF2_Nucleoli_Antagonist: University of Pittsburgh U2OS Androgen Receptor-Transcriptional Intermediary Factor 2 (AR-TIF2) Antagonism High Content Imaging Assay for Nucleoli Translocation (AID 2283997; active means hit-call score of the fitted dose curve at least 0.9, where 1 is the maximum)
In short: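 Measured quantity was AR-RFP fluorescence localized to nucleoli in engineered U2OS cells also bearing TIF2-GFP, acquired on automated high-content imagers. Primary testing used 20 uM compound; actives were confirmed in triplicate wells.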

[2] = molecular target: Ratio of Nucleoli Translocation and Cytoplasm, AR (gene 367) (UniProt P10275); assay: UPITT_HCI_U2OS_AR_TIF2_Nucleoli_Cytoplasm_Ratio_Antagonist: University of Pittsburgh U2OS Androgen Receptor-Transcriptional Intermediary Factor 2 (AR-TIF2) Antagonism High Content Imaging Assay for Ratio of Nucleoli Translocation and Cytoplasm (AID 2283999; active means hit-call score of the fitted dose curve at least 0.9, where 1 is the maximum;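 further: antagonists lower the DHT-driven ratio of nucleolar to cytoplasmic red signal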)
In short: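 Human osteosarcoma U2OS line, AR fused to RFP, coactivator TIF2 fused to GFP. Cpds 20 uM final, 0.2% DMSO (screen); 0.195–50 uM final, 0.5% DMSO (CRC). Endpoint: nucleoli/cytoplasm red signal ratio, DHT as baseline, loss-of-signal antagonist mode.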

[3] = CCTE_Harrill_HTTr_Viability_MCF7: CCTE's 6-hour Cell Viability Assessment for the High-Throughput Transcriptomics (HTTr) Platform, in MCF-7 cells cultured in DMEM + 10% fetal bovine serum, Harrill Lab (AID 2284010)
In short: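 Cells were dosed with chemicals in an eight-point dilution series, imaged 6 hours later for propidium iodide uptake, and the endpoint was analyzed by bidirectional fitting against DMSO as negative control.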

[4] = molecular target: Nucleoli Translocation, AR (gene 367) (UniProt P10275); assay: UPITT_HCI_U2OS_AR_TIF2_Nucleoli_Agonist: University of Pittsburgh U2OS Androgen Receptor-Transcriptional Intermediary Factor 2 (AR-TIF2) Agonism High Content Imaging Assay for Nucleoli Translocation (AID 2283998; active means hit-call score of the fitted dose curve at least 0.9, where 1 is the maximum)
In short: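 Cells express human AR fused to red fluorescent protein and TIF2 fused to GFP. Red fluorescence in the nucleolar region was quantified by high-content imaging and fitted as gain-of-signal against a DMSO baseline. Compounds were tested at 0.195 to 50 uM final (0.5% DMSO).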

[5] = molecular target: Ratio of Nucleoli Translocation and Cytoplasm, AR (gene 367) (UniProt P10275); assay: UPITT_HCI_U2OS_AR_TIF2_Nucleoli_Cytoplasm_Ratio_Agonist: University of Pittsburgh U2OS Androgen Receptor-Transcriptional Intermediary Factor 2 (AR-TIF2) Agonism High Content Imaging Assay for Ratio of Nucleoli Translocation and Cytoplasm (AID 2284000; active means hit-call score of the fitted dose curve at least 0.9, where 1 is the maximum;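 further: hits raise the red nucleolar to cytoplasm ratio above vehicle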)
In short: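 Read-out first: nucleolar-to-cytoplasm ratio of red (AR-RFP) signal, quantified by high-content imaging in U2OS cells co-expressing TIF2-GFP. Activity is scored as signal increase over DMSO. Single-point screening used 20 uM final (0.2% DMSO).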

[6] = CCTE_Harrill_HTTr_Apoptosis_MCF7: CCTE's 6-hour Apoptosis Assessment for the High-Throughput Transcriptomics (HTTr) Platform, in MCF-7 cells cultured in DMEM + 10% fetal bovine serum, Harrill Lab (AID 2284011)
In short: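 MCF-7 cells in DMEM + 10% fetal bovine serum were exposed to chemicals for 6 hours over an eight-point dilution series. Caspase-3/7 activation was imaged by high content imaging with CellEvent Caspase 3/7 Green; bidirectional fitting used DMSO as baseline.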

[7] = CCTE_Shafer_MEA_acute_spike_number: CCTE's Neural Acute Assay for Total Number of Spikes, Shafer Lab (AID 2284008);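 on AC50: curve fitted for decrease in spike count so AC50 reflects inhibitors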
In short: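 Primary rat cortical neurons on 16-electrode MEA wells; on DIV 13 or 15, 40-min baseline then 40-min recording with compound (0.03-40 uM) at 37 C. Spikes detected at 8x rms noise; percent change versus baseline, DMSO as negative control.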

[8] = CCTE_Shafer_MEA_acute_firing_rate_mean: CCTE's Neural Acute Assay for Mean Firing Rate, Shafer Lab (AID 2284009);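 further: analyzed for loss of signal so actives lower firing rate relative to DMSO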
In short: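 Percent change in well-mean firing rate was derived from extracellular spikes detected at 8x rms noise (300-5000 Hz band-pass) before and after a 40-min compound exposure. Cultures were primary rat cortical neurons, tested at 0.03-40 uM.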

[9] = system: DIO1 (gene 1733); assay: CCTE_GLTED_hDIO1: CCTE's human Deiodinase 1 (DIO1) Inhibition Assay, Great Lakes Toxicology and Ecology Division (GLTED) Lab (AID 2283987; active means hit-call score of the fitted dose curve at least 0.9, where 1 is the maximum;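 further: isolated human DIO1 enzyme in a cell-free setup rather than cells; enzyme activity read as free iodide liberated from substrate via Sandell-Kolthoff colorimetry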)
Description: CCTE_GLTED_hDIO1 is a cell-free, single-readout assay designed to test the inhibitory activity of chemicals toward human iodothyronine Deiodinase type 1 (DIO1) enzyme. Enzyme is incubated in presence of test chemical for 3 hours during which uninhibited enzyme liberates free iodide from substrate. Free iodide is measured in a second step using the Sandell-Kolthoff method.CCTE_GLTED_hDIO1 is the assay component measured from the CCTE_GLTED_hDIO1 assay. It is designed to make measurements of enzyme activity, a form of enzyme reporter, as detected with absorbance signals by spectrophotometry.Data from the assay component CCTE_GLTED_hDIO1 was analyzed into 1 assay endpoint. This assay endpoint, CCTE_GLTED_hDIO1, was analyzed in the positive analysis fitting direction relative to DMSO as the negative control and baseline of activity. Using a type of enzyme reporter, loss-of-signal activity can be used to understand changes in the enzymatic activity as they relate to the gene DIO1. Furthermore, this assay endpoint can be referred to as a primary readout, because the performed assay has only produced 1 assay endpoint. To generalize the intended target to other relatable targets, this assay endpoint is annotated to the 'deiodinase' intended target family, where the subfamily is 'deiodinase Type 1'.
[…] assay, developed at Great Lakes Toxicology and Ecology Division (GLTED) within the EPA's Center for Computational Toxicology and Exposure (CCTE), is designed to test the chemicals' ability to inhibit DIO1. Assay is based on iodide release measured by the Sandell-Kolthoff method and is run in 96-well plate format with assay plates run in triplicate (n=3). The method used for the deiodinase assay was largely based on Renko et al. (2012, 2015). These works describe the utilization of the SK reaction to measure deiodinase-liberated iodide in a 96-well-plate format. The SK reaction is based on the reduction of the yellow-colored cerium IV to the non-colored cerium III by arsenic, with the rate of this reaction increased in the presence of iodide in a concentration-dependent manner (Sandell and Kolthoff, 1937). Iodinated test chemicals can interfere as competitive inhibitors, or if the stock chemical has contaminating free-iodide present. Other chemicals, e.g.: nitrite, iron, and thiocyanate can interfere with the Sandell-Kolthoff reaction (see Sandell and Kolthoff, 1937).

[10] = TOX21_PR_LUC_Followup_Agonist_viability: Viability Assessment in the Tox21 HEK293 Progesterone Receptor (PR) Agonism Luciferase Follow-Up Assay (AID 2283941; active means hit-call score of the fitted dose curve at least 0.9, where 1 is the maximum;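 further: loss of signal means cytotoxicity so actives lower viability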)
In short: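 Cells were kept 5 days in charcoal-stripped serum medium before plating HEK293-PR-A-luc at 3,000 cells/well. After 5 h they received DMSO-dissolved compound and incubated 16 h at 37C. Viability was taken from CellTiter-Glo ATP luminescence.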

Ratio of Nucleoli Translocation and Cytoplasm, AR (gene 367), sequence (P10275 whole entry, looked up, the tested form may be a part): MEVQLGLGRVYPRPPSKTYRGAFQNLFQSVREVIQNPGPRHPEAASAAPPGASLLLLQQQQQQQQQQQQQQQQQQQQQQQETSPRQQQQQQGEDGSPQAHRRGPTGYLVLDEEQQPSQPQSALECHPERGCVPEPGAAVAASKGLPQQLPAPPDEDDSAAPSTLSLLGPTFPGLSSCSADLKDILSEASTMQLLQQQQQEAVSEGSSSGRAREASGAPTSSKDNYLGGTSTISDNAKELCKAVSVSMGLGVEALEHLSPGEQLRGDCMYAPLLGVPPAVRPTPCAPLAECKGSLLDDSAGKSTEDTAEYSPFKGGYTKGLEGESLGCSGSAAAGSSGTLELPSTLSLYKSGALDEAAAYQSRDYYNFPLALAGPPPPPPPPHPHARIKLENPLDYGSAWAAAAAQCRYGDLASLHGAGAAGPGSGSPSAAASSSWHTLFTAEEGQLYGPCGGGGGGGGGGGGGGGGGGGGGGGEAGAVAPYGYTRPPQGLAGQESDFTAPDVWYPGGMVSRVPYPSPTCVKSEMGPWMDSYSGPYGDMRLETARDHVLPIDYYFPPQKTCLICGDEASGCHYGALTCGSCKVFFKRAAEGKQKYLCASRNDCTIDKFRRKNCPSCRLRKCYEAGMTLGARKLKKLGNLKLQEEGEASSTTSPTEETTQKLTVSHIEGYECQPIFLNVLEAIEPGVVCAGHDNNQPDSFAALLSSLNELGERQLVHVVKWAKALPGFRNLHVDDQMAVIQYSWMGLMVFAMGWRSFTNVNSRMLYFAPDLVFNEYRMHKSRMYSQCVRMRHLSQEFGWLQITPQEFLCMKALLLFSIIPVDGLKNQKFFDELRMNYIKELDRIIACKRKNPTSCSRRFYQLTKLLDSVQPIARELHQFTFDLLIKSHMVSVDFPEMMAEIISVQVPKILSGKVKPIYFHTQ
Nucleoli Translocation, AR (gene 367), sequence (P10275 whole entry, looked up, the tested form may be a part): as above

Oc1ccc(/C=C/c2cc(O)cc(O)c2)cc1
AC50 [1]: 5.07 µM (active)
outcome [2]: inactive
outcome [3]: inactive

CCC(C)c1ccccc1 (stereo not given)
outcome [1]: inactive
outcome [4]: inactive
outcome [5]: inactive
outcome [3]: inactive
outcome [6]: inactive

CC(C)C(=O)OCCc1ccccc1
outcome [7]: inactive
outcome [8]: inactive

Cc1ccc(C)c(OCCCC(C)(C)C(=O)O)c1
outcome [1]: inactive
outcome [4]: inactive
outcome [2]: inactive
outcome [5]: inactive
outcome [3]: inactive

CCCCCCCCCCCCCCCCCCOS(=O)(=O)O
AC50 [9]: 90.1 µM (active)

CC(CCC(=O)O)(c1ccc(O)cc1)c1ccc(O)cc1
outcome [7]: inactive
outcome [8]: inactive

Nc1ccc(C(=O)OCCCOC(=O)c2ccc(N)cc2)cc1
outcome [10]: inactive

O=c1c(O)c(-c2ccc(O)cc2O)oc2cc(O)cc(O)c12
AC50 [9]: 9.81 µM (active)

COc1cc(O)c(C(=O)c2ccccc2)cc1S(=O)(=O)O
outcome [1]: inactive
outcome [3]: inactive
outcome [6]: inactive

CC(=O)OCc1ccccc1
outcome [1]: inactive
outcome [4]: inactive
outcome [2]: inactive
outcome [5]: inactive
outcome [3]: inactive

CCCCCCCCCC(C)=O
outcome [4]: inactive
outcome [5]: inactive

CC(=O)OC1CCCCC1C(C)(C)C (stereo not given)
outcome [5]: inactive
outcome [3]: inactive
outcome [6]: inactive

CCCCC(CC)COC(=O)/C=C/c1ccc(OC)cc1 (stereo not given)
outcome [1]: inactive
outcome [4]: inactive
outcome [5]: inactive

Oc1ccc(-c2ccccc2)c(Cl)c1
AC50 [1]: 13.8 µM (active)
AC50 [4]: 13.4 µM (active)
outcome [2]: inactive
outcome [5]: inactive
outcome [3]: inactive
outcome [6]: inactive

CCCCCCCCCCCC(=O)N(C)CC(=O)O
outcome [7]: inactive
outcome [8]: inactive

O=C(O)c1ccc2c(c1)C(=O)OC2=O
outcome [1]: inactive
outcome [4]: inactive
outcome [2]: inactive
outcome [3]: inactive

CCCCCC[C@@H](O)C/C=C\CCCCCCCC(=O)OCC(O)CO (stereo not given in full)
outcome [1]: inactive
outcome [4]: inactive
outcome [2]: inactive
outcome [5]: inactive

Nc1cccc(N)n1
AC50 [7]: 5.05 nM (active)
AC50 [8]: 3.19 nM (active)

c1ccc(Nc2cccc3ccccc23)cc1
AC50 [7]: 1080 nM (active)
AC50 [8]: 979 nM (active)

CN(C)Cc1cc(CN(C)C)c(O)c(CN(C)C)c1
outcome [1]: inactive
outcome [4]: inactive
outcome [2]: inactive
outcome [5]: inactive

N#Cc1ccc(C(c2ccc(C#N)cc2)n2cncn2)cc1
outcome [1]: inactive
outcome [4]: inactive
outcome [5]: inactive
outcome [3]: inactive
outcome [6]: inactive

Nc1nc(N)nc(-c2ccccc2)n1
outcome [7]: inactive
outcome [8]: inactive

COC(=O)[C@H](Cc1ccccc1)NC(=O)[C@@H](N)CC(=O)O (H-Asp-Phe-OMe)
outcome [7]: inactive
outcome [8]: inactive

CCCCC/C=C\C/C=C\CCCCCCCC(=O)O
AC50 [9]: 19.2 µM (active)
outcome [3]: inactive
outcome [6]: inactive

CCCC(C)C(=O)OCC (stereo not given)
outcome [7]: inactive
outcome [8]: inactive
outcome [3]: inactive

CCCCCCCOC(=O)c1ccc(O)cc1
AC50 [9]: 75 µM (active)

CCc1cccc(C)c1N
outcome [1]: inactive
outcome [4]: inactive
outcome [2]: inactive

O=C(O)c1cc(O)c2ccccc2c1O
AC50 [9]: 50.1 µM (active)

Cc1c(C(=O)c2c[nH]n(C)c2=O)ccc(S(C)(=O)=O)c1C1=NOCC1
outcome [7]: inactive
outcome [8]: inactive
outcome [3]: inactive

c1ccc2c(c1)[nH]c1ccccc12
outcome [10]: inactive
AC50 [1]: 8.38 µM (active)
outcome [4]: inactive
outcome [2]: inactive
outcome [5]: inactive
outcome [3]: inactive
outcome [6]: inactive

CCCCCCCCCCCCc1ccc(O)cc1
AC50 [9]: 31.5 µM (active)

COc1ccc(C(=O)c2ccccc2)c(O)c1
AC50 [1]: 50 µM (active)
outcome [2]: inactive
outcome [3]: inactive

C=C1C[C@H]2[C@@H]3C=C(C)C4=CC(=O)CC[C@]4(C)[C@H]3CC[C@]2(C)[C@@]1(OC(C)=O)C(C)=O
AC50 [1]: 0.0947 µM (active)
AC50 [4]: 4 µM (active)
outcome [2]: inactive
outcome [5]: inactive
outcome [3]: inactive
outcome [6]: inactive

CCCCCCCCCCCCCC(=O)OC(C)C
outcome [4]: inactive
outcome [2]: inactive
outcome [5]: inactive
outcome [3]: inactive

CC(=O)CC(=O)Nc1ccccc1C
outcome [3]: inactive
outcome [6]: inactive

CC(=O)c1ccccc1O
outcome [3]: inactive
outcome [6]: inactive

O=C(O)/C=C/c1ccccc1
outcome [3]: inactive
outcome [6]: inactive

CC(C)(O)Cc1ccccc1
outcome [3]: inactive
outcome [6]: inactive

O=C(O)CCCC(=O)O
outcome [3]: inactive
outcome [6]: inactive

CC(C)(CO)C(O)C(=O)NCCCO (stereo not given)
outcome [3]: inactive
outcome [6]: inactive

O=C(O)C1CCC(C(=O)O)CC1 (stereo not given)
outcome [3]: inactive
outcome [6]: inactive

COC(=O)C=Cc1ccccc1
outcome [3]: inactive
outcome [6]: inactive

CCOC(=O)C1=NN(c2ccc(Cl)cc2Cl)C(C)(C(=O)OCC)C1 (stereo not given)
outcome [3]: inactive
outcome [6]: inactive

CCCCOCC(C)O (stereo not given)
outcome [3]: inactive
outcome [6]: inactive

CC(=O)c1ccc(S(=O)(=O)NC(=O)NC2CCCCC2)cc1
outcome [3]: inactive
outcome [6]: inactive

CC=CC(=O)OCC(C)C
outcome [3]: inactive
outcome [6]: inactive

O=C(O[C@@H]1Cc2c(O)cc(O)cc2O[C@@H]1c1cc(O)c(O)c(O)c1)c1cc(O)c(O)c(O)c1
outcome [3]: inactive
outcome [6]: inactive
